Consider 41 molecules from PubChem BioAssay.

Measured potencies and affinities stand elsewhere. Inconclusive results are not listed. Activity calls are given as the source filed them.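 The calls were made as follows, unless noted: active = a dose-response fit showing signal loss, with half-maximal concentration no higher than twice the top tested dose; inconclusive = flat fit between 30% and 70% signal loss, or poor fit; inactive = the rest.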

Test [1] in a line: Cryptococcus neoformans growth inhibition, dose response, Alamar Blue, cherry-picks (AID 686998;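 active = falling signal with fitted half-maximal potency no higher than twice the top valid tested dose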).
Test [2] is described as follows: HepG2 cell cytotoxicity, dose response, cytotoxicity control, cherry-picks, set 2 (AID 687002).
The nature of test [3]: HeLa cell cytotoxicity, dose response, cytotoxicity control, ATP luminescence, cherry-pick samples (AID 687004;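 active = a fitted half-maximal concentration no higher than twice the top valid tested dose, with signal falling as cells die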).
Test [4] can be described thus: inducers of Cryptococcus neoformans cell lysis, dose response, AK release luminescence, cherry-picks (AID 687000;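 active = fitted dose curve reaches 40% lysis signal rise at or below the highest valid concentration tested for that sample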;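 also: luminescent detection of adenylate kinase leaking from lysed yeast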).
Test [5] in a line: A549 cell cytotoxicity, dose response, cytotoxicity control, plate reader, cherry-pick, antagonist series (AID 743412; call rule not given here).
Test [6] in a line: HepG2 cell cytotoxicity, dose response, cytotoxicity control, plate reader, cherry-pick, antagonist series (AID 743416; call rule not given here).
Test [7] concerns the target Melanocortin receptor 4 (Homo sapiens) (UniProt P32245). Briefly: MC4R antagonists, dose response, counter-screen for LGR2 antagonist project, cell-based, plate reader, cherry pick (AID 743444; call rule not given here).

For the molecule `C[C@H]1CN([C@@H](C)CO)C(=O)c2ccccc2-c2ccccc2CO[C@H]1CN(C)S(=O)(=O)c1cccc(C#N)c1`, the outcome in test [1], in test [2] and in test [3] was inactive.
On to `COc1ccc(CN(C)C[C@H]2Oc3ccc(NC(=O)Nc4ccc(F)cc4)cc3CC(=O)N([C@@H](C)CO)C[C@@H]2C)cc1`, for which the molecule was classed as inactive in test [1] and in test [2].
As for `C[C@@H]1CN([C@H](C)CO)S(=O)(=O)c2ccc(C#CC3CC3)cc2O[C@H]1CN(C)CC1CCOCC1`, the molecule was called inactive in test [1] and in test [2].
As to `COc1ccc(S(=O)(=O)N[C@H]2C=C[C@H](CC(=O)N3CCC(Cc4ccccc4)CC3)O[C@@H]2CO)cc1`, the molecule was called inactive in test [1], in test [2] and in test [3].
In the case of `CCCC(C)(C)C(=O)N1CCC1(C)C(=O)Nc1ccc(C)cc1` (stereo unspecified), the call in test [1], in test [2] and in test [3] was inactive.
For `O=C(NC1CCCCC1)N[C@H]1C=C[C@@H](CC(=O)N2CCOCC2)O[C@@H]1CO`, the call in test [1], in test [2] and in test [3] was inactive.
As for `COCCN1C(=S)N[C@@H](c2ccccc2)C(C(=O)OC)=C1C`, the molecule was classed as inactive in test [1], in test [2] and in test [3].
Regarding `COCC(=O)N(C)C[C@H]1Oc2ncc(-c3ccccc3F)cc2C(=O)N([C@@H](C)CO)C[C@H]1C`, the call in test [1], in test [2] and in test [3] was inactive.
Consider `Cc1cccc(-c2ccc([C@H]3[C@H](CO)N4CCCCN(C(=O)c5ccc6c(c5)OCO6)C[C@@H]34)cc2)c1`, for which the molecule was called inactive in test [1], in test [2] and in test [3].
On to `O=C(NCCN1CCCCC1)[C@@H]1N[C@@H]2c3ccc(-c4ccncc4)c(=O)n3C[C@@H]2[C@H]1CO`, for which the call in test [1], in test [2] and in test [3] was inactive.
For the molecule `C[C@@H]1CCCCO[C@@H](CN(C)C(=O)Nc2cccc3ccccc23)[C@@H](C)CN([C@H](C)CO)C(=O)c2cc(NS(=O)(=O)c3ccccc3)ccc2O1`, the result in test [1], in test [2] and in test [3] was inactive.
For the molecule `Cc1ccc(S(=O)(=O)N[C@H]2C=C[C@@H](CC(=O)N3CCC(Cc4ccccc4)CC3)O[C@H]2CO)cc1`, the result in test [1], in test [2] and in test [3] was inactive.
With `Cc1ccccc1NC(=O)C(=O)NCCCN1CCCC1=O`, the molecule was classed as inactive in test [1], in test [2] and in test [3].
`C[C@@H]1CN([C@@H](C)CO)C(=O)Cc2cc(NC(=O)c3ccncc3)ccc2O[C@H]1CN(C)Cc1ccncc1`: the molecule was classed as inactive in test [1], in test [2] and in test [3].
Regarding `COC(=O)C1=C(C)N(Cc2ccccc2)C(=S)N[C@H]1c1ccc(Br)cc1`, the result in test [1], in test [2] and in test [3] was inactive.
Regarding `COc1ccccc1CNC(=S)NCc1ccc(Cl)cc1`, the molecule was called inactive in test [1], in test [2] and in test [3].
As to `COC(=O)C1=C(C)N(Cc2ccc(Br)cc2)C(=S)NC1c1ccc(F)cc1` (stereo unspecified), the call in test [1] and in test [2] was inactive.
Regarding `O=C(C[C@@H]1CC[C@H]2[C@@H](COC[C@H](O)CN2Cc2ccc(Oc3ccccc3)cc2)O1)Nc1nccs1`, the outcome in test [1] and in test [2] was inactive.
Take `COCCNC(=O)C[C@H]1C[C@@H]2c3cc(NC(=O)C4CCC4)ccc3O[C@@H]2[C@H](CO)O1`: the call in test [1], in test [2] and in test [3] was inactive.
Consider `C[C@@H]1CCCCO[C@H](CN(C)C(=O)CCCN(C)C)[C@@H](C)CN([C@H](C)CO)C(=O)c2cc(NC(=O)Cc3ccccc3)ccc2O1`, for which the result in test [1], in test [2] and in test [3] was inactive.
Turning to `COc1cccc(-c2ccc3c(c2)[C@H]2[C@H](CCN2C(=O)Cc2ccncc2)[C@H](CO)N3C)c1`, the molecule was classed as inactive in test [1] and in test [2].
On to `CCNC(=O)C[C@H]1CC[C@H](NC(=O)NC2CCCCC2)[C@@H](CO)O1`, for which the result in test [1], in test [2] and in test [3] was inactive.
Consider `CCCC(=O)N1CCC1(C)C(=O)Nc1ccc(C)cc1` (stereo unspecified), for which the outcome in test [1], in test [2] and in test [3] was inactive.
Consider `O=C(NCCN1CCCCC1)[C@H]1N[C@H]2c3ccc(-c4ccncc4)c(=O)n3C[C@H]2[C@@H]1CO`, for which the call in test [1], in test [2] and in test [3] was inactive.
With `C[C@H](CO)N1C[C@H](C)[C@H](CN(C)Cc2ccc(-c3ccccc3)cc2)Oc2c(NC(=O)c3ccncc3)cccc2C1=O`, the molecule was classed as inactive in test [1] and in test [2].
On to `Cc1noc(C)c1NC(=O)N(C)C[C@H]1OCCCC[C@H](C)Oc2ccc(NC(=O)NC(C)C)cc2C(=O)N([C@@H](C)CO)C[C@@H]1C`, for which the result in test [1], in test [2] and in test [3] was inactive.
On to `C[C@H]1CN([C@@H](C)CO)C(=O)c2cc(NC(=O)Nc3ccc(F)cc3)ccc2O[C@@H]1CN(C)S(C)(=O)=O`, for which the result in test [1] and in test [2] was inactive.
As to `Cc1ccc(CSc2ncnc3c2cnn3-c2ccc(C)cc2)cc1`, the result in test [1] and in test [2] was inactive.
Regarding `C[C@@H]1CN([C@H](C)CO)C(=O)c2cc(NC(=O)Nc3cccc4ccccc34)ccc2O[C@@H]1CN(C)C(=O)Nc1ccccc1`, the call in test [1], in test [4], in test [2], in test [5], in test [6] and in test [7] was inactive.
As to `O=C(N[C@H]1CC[C@H](CCn2cc(-c3ccccn3)nn2)O[C@H]1CO)c1ccc(F)cc1`, the molecule was called inactive in test [1] and in test [2].
`C[C@H](CO)N1C[C@H](C)[C@H](CN(C)Cc2ccccc2)OCCCC[C@H](C)Oc2ccc(NS(=O)(=O)c3cccs3)cc2C1=O`: the outcome in test [1], in test [2] and in test [3] was inactive.
Consider `COc1cccc(S(=O)(=O)Nc2ccc3c(c2)[C@H]2C[C@H](CC(=O)N(C)C)O[C@@H](CO)[C@H]2O3)c1`, for which the outcome in test [1], in test [2] and in test [3] was inactive.
Take `O=C(CSc1ncnc2c1cnn2-c1ccccc1)Nc1ccc2c(c1)OCO2`: the molecule was called inactive in test [1], in test [4] and in test [3].
In the case of `C[C@@H]1CN([C@@H](C)CO)C(=O)c2cc(NC(=O)Nc3ccccc3)ccc2O[C@@H]1CN(C)C(=O)Nc1cccc2ccccc12`, the molecule was classed as inactive in test [1] and in test [2].
As for `C[C@H](CO)N1C[C@H](C)[C@@H](CN(C)Cc2ccc(-c3ccccc3)cc2)Oc2ccc(NC(=O)Nc3ccc(C(F)(F)F)cc3)cc2C1=O`, the call in test [1], in test [2] and in test [3] was inactive.
For the molecule `S=C(Nc1ccc(Cl)cc1Cl)Nc1ccccc1Oc1ccccc1`, the outcome in test [1], in test [2] and in test [3] was inactive.
In the case of `Cc1noc(C)c1NC(=O)Nc1ccc2c(c1)C(=O)N([C@@H](C)CO)C[C@H](C)[C@H](CN(C)CC1CCCCC1)O2`, the call in test [1], in test [2] and in test [3] was inactive.
Regarding `Cc1cccc(C)c1NC(=O)C1CCCN1C(=O)NCc1ccccc1` (stereo unspecified), the molecule was classed as inactive in test [1], in test [2] and in test [3].
As to `C[C@@H]1CN([C@@H](C)CO)C(=O)c2cc(NC(=O)C3CC3)ccc2O[C@H]1CN(C)CC1CCCCC1`, the result in test [1], in test [2] and in test [3] was inactive.
Regarding `Cc1cccc(C)c1NC(=O)CN(C)C(=O)C1CCCCC1`, the molecule was called inactive in test [1], in test [2] and in test [3].
On to `CC(C)NC(=O)Nc1ccc2c(c1)CC(=O)N([C@@H](C)CO)C[C@@H](C)[C@H](CN(C)C(=O)Nc1ccc3c(c1)OCO3)O2`, for which the call in test [1], in test [2] and in test [3] was inactive.
